Nine compounds from PubChem BioAssay (NCI) can be followed below.

Each structure is given as a SMILES string. The panel holds about 83,000 compounds, 20% with a hit somewhere; the sample as a whole holds those more often.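 How to read the values: 0–100, growth inhibition (40 = 60% inhibited); 0, no net growth; -100 to 0, cell death (-40 = 40% of starting cells died; -100 = all dead).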 Unmarked numbers belong to inactive results. The source made the active and inactive calls. How the source made its calls: active means growth percent below 10; inactive means the rest.

Test systems include SR leukemia; RPMI-8226 leukemia; OVCAR-8 ovarian; OVCAR-5 ovarian; SK-OV-3 ovarian; IGROV1 ovarian; OVCAR-3 ovarian; HS 578T breast; NCI/ADR-RES ovarian; BT-549 breast; MDA-MB-435 melanoma; SW-620 colon; MCF7 breast; HCT-116 colon; HCC-2998 colon; KM12 colon; OVCAR-4 ovarian; T-47D breast.
Common to all, as to assay: NCI-60 one-dose screen, 48 h (100 = growth as untreated, 0 = no growth, -100 = all killed)
Common to all, as to conditions: 10 µM unless noted

Regarding `Cc1cc(C)cc(NC2=C(Cl)C(=O)c3nc(C)ccc3C2=O)c1`, the growth was 41% in the assay on SR leukemia; -15.1% (active) in the assay with RPMI-8226 leukemia; 73.1% with OVCAR-8 ovarian; 92.7% with OVCAR-5 ovarian; 107% with SK-OV-3 ovarian; -62.1% (active) with IGROV1 ovarian. For the same compound, the growth in the assay on OVCAR-3 ovarian was -0.41% (active); in the assay on HS 578T breast, 11.1%; with NCI/ADR-RES ovarian, 65.6%; in the assay with BT-549 breast, 66.6%; in the assay on MDA-MB-435 melanoma, -78.8% (active); in the assay on SW-620 colon, -6.15% (active). For the same compound, the growth in the assay on MCF7 breast is -44.4% (active); with HCT-116 colon, 9.38% (active); in the assay on HCC-2998 colon it was 77.6%; in the assay on KM12 colon, 76.8%.
Take `C/C(=C(/C)C1CC1CCNC1CCC(NC(=O)OC(C)(C)C)CC1)c1ccccc1` (stereo not given): the growth in the assay on SR leukemia was -25.5% (active); in the assay with RPMI-8226 leukemia, 2.74% (active); in the assay on OVCAR-8 ovarian it was 81.6%; in the assay with OVCAR-5 ovarian it was 84.4%; with OVCAR-4 ovarian, 78.5%; with SK-OV-3 ovarian, 88.8%. Also, the growth is 72.1% in the assay with IGROV1 ovarian; 84.1% in the assay with HS 578T breast; 45.5% in the assay with T-47D breast; 85.5% with BT-549 breast; 52.8% with MDA-MB-435 melanoma; 60.7% in the assay with SW-620 colon. In addition, the growth with MCF7 breast was 15.5%; with HCT-116 colon it was 33.6%; in the assay with HCC-2998 colon, -55.6% (active); in the assay on KM12 colon, 73.7%.
Regarding `O=C1/C(=C/c2cc(F)cc(F)c2)Cc2cc3c(cc21)OCO3`, the growth in the assay on SR leukemia is 18.4%; in the assay on RPMI-8226 leukemia, 52.3%; in the assay with OVCAR-8 ovarian, 42.5%; with OVCAR-5 ovarian it was 65.3%; in the assay on SK-OV-3 ovarian, 35.6%; in the assay on IGROV1 ovarian it was 36.9%. In addition, the growth in the assay with HS 578T breast was 46.9%; with NCI/ADR-RES ovarian, 19.4%; with T-47D breast, 47.6%; in the assay on BT-549 breast, 35.4%; in the assay with MDA-MB-435 melanoma, -44.3% (active); in the assay on SW-620 colon, 28.1%. The growth is 29% in the assay with MCF7 breast, 26.8% in the assay on HCT-116 colon, 65% in the assay on HCC-2998 colon and 34.6% in the assay on KM12 colon.
As for `CN1CCN(CC#CCn2c3c(c4ccccc42)C[C@]2(C)[C@H]4CC=C5[C@@H]6CC(C)(C)CC[C@]6(C(=O)N6CCOCC6)CC[C@@]5(C)[C@]4(C)CC[C@H]2C3(C)C)CC1`, the growth was -4.82% (active) with SR leukemia; 45.5% with RPMI-8226 leukemia; 84.8% in the assay on OVCAR-8 ovarian; 87.2% with OVCAR-5 ovarian; 103% with SK-OV-3 ovarian; 77.6% with IGROV1 ovarian. For the same compound, the growth is 91.3% in the assay on HS 578T breast; 76.8% with NCI/ADR-RES ovarian; 78.7% in the assay with T-47D breast; 96.2% in the assay with BT-549 breast; 82.7% in the assay with MDA-MB-435 melanoma; 11.6% with SW-620 colon. Also, the growth is -3.42% (active) in the assay with MCF7 breast, 22% in the assay with HCT-116 colon, 85.4% with HCC-2998 colon and 66% with KM12 colon.
As for `O=C1CSC(c2cn(-c3ccccc3)nc2-c2ccc(Cl)cc2)N1c1ccccc1` (stereo not given), the growth is 109% in the assay on SR leukemia; 103% with RPMI-8226 leukemia; 104% with OVCAR-8 ovarian; 112% with OVCAR-5 ovarian; 114% in the assay with SK-OV-3 ovarian; 114% in the assay on IGROV1 ovarian. Further, the growth is 124% with OVCAR-3 ovarian; 108% in the assay with HS 578T breast; 104% in the assay with NCI/ADR-RES ovarian; 109% in the assay with BT-549 breast; 120% in the assay with SW-620 colon; 83.5% with MCF7 breast. The results for the growth with HCT-116 colon, in the assay with HCC-2998 colon and in the assay with KM12 colon were 95.4%, 111% and 102%, respectively.
For the compound `CN1CCN(Cc2ccc(NC(=O)c3cncc(C#Cc4cnc5ccc(NCCO)nn45)c3)cc2C(F)(F)F)CC1`, the growth is 4.47% (active) in the assay on SR leukemia; -15.2% (active) in the assay with RPMI-8226 leukemia; 1.73% (active) in the assay on OVCAR-8 ovarian; 5.23% (active) in the assay on OVCAR-5 ovarian; -10.5% (active) in the assay with SK-OV-3 ovarian; -1.21% (active) in the assay with IGROV1 ovarian. Further, the growth was -13.3% (active) in the assay on HS 578T breast; 81.1% in the assay on NCI/ADR-RES ovarian; 21.5% with T-47D breast; -32.2% (active) with BT-549 breast; -6.87% (active) in the assay with MDA-MB-435 melanoma; -13.2% (active) in the assay with SW-620 colon. Further, the growth in the assay with MCF7 breast was -43.5% (active); with HCT-116 colon it was 0.878% (active); in the assay with HCC-2998 colon, -8.28% (active); in the assay with KM12 colon it was -4.28% (active).
Regarding `O=C(/C=C/c1cccc(Br)c1)c1cccc(OCCCCOc2cccc(C(=O)/C=C/c3cccc(Br)c3)c2)c1`, the growth with SR leukemia is 98.5%; in the assay on RPMI-8226 leukemia it was 56.8%; in the assay with OVCAR-8 ovarian, 105%; with OVCAR-5 ovarian, 104%; in the assay on SK-OV-3 ovarian, 107%; with IGROV1 ovarian, 101%. The growth in the assay with OVCAR-3 ovarian is 105%; in the assay with HS 578T breast, 101%; in the assay on NCI/ADR-RES ovarian, 106%; in the assay with T-47D breast it was 104%; in the assay with BT-549 breast, 117%; with MDA-MB-435 melanoma it was 105%. Further, the growth is 98.3% in the assay with SW-620 colon; 89.5% in the assay on MCF7 breast; 87% in the assay on HCT-116 colon; 118% in the assay on HCC-2998 colon; 98.7% in the assay with KM12 colon.
On to `NCCNC(=O)c1cccc(COc2ccccc2NC(=O)c2cc(Cl)c(Cl)[nH]2)c1`, for which the growth was 8.2% (active) in the assay on SR leukemia; 101% with RPMI-8226 leukemia; 92.1% in the assay on OVCAR-8 ovarian; 96.8% in the assay with OVCAR-5 ovarian; 111% with SK-OV-3 ovarian; 94.6% with IGROV1 ovarian. In addition, the growth in the assay with OVCAR-3 ovarian was 109%; in the assay on HS 578T breast, 103%; in the assay on NCI/ADR-RES ovarian, 101%; with T-47D breast, 89.2%; in the assay on BT-549 breast it was 105%; in the assay on MDA-MB-435 melanoma, 101%. Further, the growth was 111% with SW-620 colon; 77.7% in the assay with MCF7 breast; 86.1% in the assay on HCT-116 colon; 106% with HCC-2998 colon; 101% in the assay with KM12 colon.
Regarding `Cc1ccc(CSC2=C(Cl)CN(c3ccc(Cl)cc3)C2=O)cc1`, the growth is 74.1% with SR leukemia; 92.8% with RPMI-8226 leukemia; 105% with OVCAR-8 ovarian; 106% with OVCAR-5 ovarian; 107% in the assay with OVCAR-4 ovarian; 117% in the assay on SK-OV-3 ovarian. The growth with IGROV1 ovarian was 115%; with HS 578T breast, 107%; with T-47D breast it was 96.5%; in the assay with BT-549 breast, 110%; in the assay with MDA-MB-435 melanoma, 103%; in the assay on SW-620 colon it was 108%. Also, the growth is 79.1% with MCF7 breast, 98.5% in the assay on HCT-116 colon, 105% in the assay with HCC-2998 colon and 106% with KM12 colon.
